This passage reports composite z-score and z-score results from PubChem BioAssay.

The source made the active and inactive calls. Unless noted, how the calls were made is not given here.

Experiment [1] has as its system XIP peptide (Xip251-270) binding. The experiment can be described thus: small-molecule binders of XIP peptide, primary screen, biochemical, small-molecule microarray, fluorescence 635/667 nm, 0.1 µg/mL protein (AID 1182). The note with it: fluorescent protein binding, 635 nm, higher = more signal, called active from +8 up or from −8 down.
For a further experiment, the system named is XIP peptide (Xip251-270). The experiment can be described thus: small-molecule binders of XIP peptide, primary screen, biochemical, small-molecule microarray, fluorescence 635/667 nm, 0.5 µg/mL protein (AID 1183). The note with it: small-molecule microarray binding, fluorescence 635 nm; higher = more signal.
Experiment [2] can be described thus: Plasmodium falciparum growth inhibition, primary screen, strain 3D7, DAPI fluorescence, 100 nL (AID 1184).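 Further: parasites grown inside human red blood cells in medium with human serum.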 The note with it: P. falciparum 3D7 growth, 3 d, higher = more signal.
The target of experiment [3] is Homeobox protein Hox-A13 (Mus musculus) (UniProt Q62424). Description: inhibitors of HoxA13-DNA binding, primary screen, biochemical, fluorescence polarization, labeled oligonucleotide (AID 1185). The note with it: 15 min, higher = more signal, called active from +8 up or from −8 down. For orientation: In fluorescence polarisation assays a small probe gives low polarisation when free and higher when bound to something large.

The nature of experiment [4]: inhibitors of hydroxyurea-induced Chk1 phosphorylation, primary screen, imaging, HeLa, phospho-Chk1 antibody, percent positive cells (AID 1186). The note with it: hydroxyurea-induced phospho-Chk1 immunofluorescence imaging, higher = more signal.
Experiment [5] in a line: inhibitors of hydroxyurea-induced Chk1 phosphorylation, primary screen, imaging, HeLa, phospho-Chk1 nuclear intensity (AID 1187). The note with it: hydroxyurea-induced phospho-Chk1 immunofluorescence imaging, higher = more signal.

Sequence of Homeobox protein Hox-A13 (Mus musculus) (Q62424 whole entry, looked up): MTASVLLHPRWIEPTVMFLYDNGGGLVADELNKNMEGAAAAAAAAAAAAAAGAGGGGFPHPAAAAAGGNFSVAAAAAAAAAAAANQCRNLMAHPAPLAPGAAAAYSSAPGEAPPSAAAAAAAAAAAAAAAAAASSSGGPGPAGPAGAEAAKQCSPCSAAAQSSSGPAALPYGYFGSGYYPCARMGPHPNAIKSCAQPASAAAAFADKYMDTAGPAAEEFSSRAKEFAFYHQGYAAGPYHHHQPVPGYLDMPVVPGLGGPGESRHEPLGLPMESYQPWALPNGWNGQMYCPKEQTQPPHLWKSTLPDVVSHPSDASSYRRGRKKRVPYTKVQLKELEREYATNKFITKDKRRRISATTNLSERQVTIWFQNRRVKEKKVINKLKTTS

With `NC(=O)[C@@H]1[C@H]2C(=O)O[C@H](c3ccccc3)[C@H](c3ccccc3)N2[C@H](c2ccc(O)cc2)[C@@]12C(=O)Nc1ccc(C#CC3=CCCCC3)cc12`, the composite z-score in experiment [1] was 0.799 (inactive); in the experiment on XIP peptide (Xip251-270) it was 0.619. Also, the z-score in experiment [2] is -0.303; in experiment [3], -0.487 (inactive); in experiment [4], 0.0025 (inactive); in experiment [5], 0.518 (inactive).

On to `CCCC[C@H]1C[C@@H]1[C@@H]1N(P(=O)(c2ccccc2)c2ccccc2)C[C@@](O)(c2ccccc2)CC12CC2`, for which the composite z-score in experiment [1] was -0.0646 (inactive); with XIP peptide (Xip251-270), -0.0749. In addition, the z-score is -1.22 in experiment [2], -2.37 (inactive) in experiment [3], 0.0682 (inactive) in experiment [4] and 0.228 (inactive) in experiment [5].

As to `COCCCNC(=O)[C@@]1(Cc2ccccc2CN=[N+]=[N-])N=C(c2ccc(OCCCO)cc2)O[C@H]1c1ccccc1CN=[N+]=[N-]`, the composite z-score in experiment [1] is 1.01 (inactive); in the experiment with XIP peptide (Xip251-270) it was 0.443. Further, the z-score in experiment [2] is -2.23; in experiment [3], -4.09 (inactive); in experiment [4], -0.485 (inactive); in experiment [5], -0.763 (inactive).

With `CC(CO)N1C(=O)[C@@H]2C3C(=O)OCCC/C=C\[C@H]3OC23C=CCN(CCN2CCOCC2)C(=O)[C@@H]13` (stereo partly drawn), the composite z-score is -0.134 (inactive) in experiment [1] and -0.0838 in the experiment with XIP peptide (Xip251-270). The z-score in experiment [2] was 0.339; in experiment [3], -4.25 (inactive); in experiment [4] it was -0.957 (inactive); in experiment [5], -1.88 (inactive).

Consider `COc1ccc(C(=O)Nc2cccc(CN3C(=O)[C@]4(O[C@H](CCn5cc(CCO)nn5)[C@@H]([Si](C)(C)c5ccc(OC)cc5)[C@@H]4C)c4ccccc43)c2)cc1`, for which the composite z-score in experiment [1] is -0.16 (inactive); with XIP peptide (Xip251-270) it was 0.249. Besides, the z-score in experiment [2] was -2.72; in experiment [3], -4.83 (inactive); in experiment [4] it was -0.745 (inactive); in experiment [5] it was -2.04 (inactive).

`CCCCC(=C=CC[C@H](O)c1cccc(OCCO)c1)C[C@H](O)c1ccccn1`: the results for the composite z-score (in experiment [1]; in the experiment on XIP peptide (Xip251-270)) were 0.0547 (inactive) and 0.661, respectively. The z-score was -1.78 in experiment [2], -4.75 (inactive) in experiment [3], -0.949 (inactive) in experiment [4] and -0.278 (inactive) in experiment [5].

`COCCOC(=O)N1C(=O)[C@@]2(c3cc(C#CC4=CCCCC4)ccc31)[C@H](C(N)=O)[C@H]1C(=O)O[C@H](c3ccccc3)[C@H](c3ccccc3)N1[C@@H]2c1ccc(O)cc1`: the composite z-score in experiment [1] is 1.79 (inactive); in the experiment with XIP peptide (Xip251-270) it was 0.769. The z-score was 0.55 in experiment [2], -0.393 (inactive) in experiment [3], -0.371 (inactive) in experiment [4] and -0.552 (inactive) in experiment [5].

For the compound `O=C1O[C@@H](c2ccccc2)[C@@H](c2ccccc2)N2[C@@H](c3ccc(OCCO)cc3)[C@]3(C(=O)Nc4ccc(C#CCCO)cc43)[C@@H](C(=O)NC[C@H](O)c3ccccc3)[C@H]12`, the composite z-score in experiment [1] is 0.0796 (inactive); in the experiment on XIP peptide (Xip251-270), 0.822. Further, the z-score in experiment [2] was -0.271; in experiment [3] it was -3.67 (inactive); in experiment [4], -0.174 (inactive); in experiment [5] it was -0.317 (inactive).

For the compound `[N-]=[N+]=NCc1ccccc1[C@@H]1OC(c2ccc(OCCCO)cc2)=N[C@]1(CCS(=O)(=O)c1ccccc1)C(N)=O`, the composite z-score in experiment [1] is 0.57 (inactive); in the experiment with XIP peptide (Xip251-270) it was 0.869. The z-score in experiment [2] is -0.397; in experiment [3], -3.55 (inactive); in experiment [4], -0.0248 (inactive); in experiment [5], 0.227 (inactive).

On to `CO[C@H]1O[C@H](CO)[C@@H](OC(=O)Nc2ccc(Br)cc2)[C@@H]2OC(=O)[C@H](Cc3cccc(Br)c3)C/C=C/C[C@@H](Cc3cccc(Br)c3)C(=O)O[C@@H]12`, for which the composite z-score in experiment [1] was 0.406 (inactive); in the experiment with XIP peptide (Xip251-270), 0.467. Further, the z-score in experiment [2] is -1.55; in experiment [3] it was 1.51 (inactive); in experiment [4], -0.423 (inactive); in experiment [5] it was -0.471 (inactive).

For `COCC(=C=CC[C@H](O)c1cccc(OCCO)c1)CCO`, the composite z-score was 1.15 (inactive) in experiment [1] and 0.433 in the experiment with XIP peptide (Xip251-270). For the same compound, the z-score was 0.547 in experiment [2], -2.29 (inactive) in experiment [3], -0.0132 (inactive) in experiment [4] and -0.479 (inactive) in experiment [5].

As to `O=C1C2C=CC(C(O)c3cc(C(F)(F)F)cc(C(F)(F)F)c3)N(Nc3ccccc3)C2C(=O)N1c1ccccc1` (stereo not drawn), the composite z-score was 0.926 (inactive) in experiment [1] and 0.197 in the experiment with XIP peptide (Xip251-270). Moreover, the z-score in experiment [2] is 0.0018; in experiment [3] it was -2.82 (inactive); in experiment [4] it was 0.0811 (inactive); in experiment [5], -0.017 (inactive).

Take `C=C(CCCC)C(=O)CC[C@@H](OC(C)=O)c1ccc(CO)o1`: the composite z-score was 0.247 (inactive) in experiment [1] and 0.337 with XIP peptide (Xip251-270). In addition, the z-score is -0.201 in experiment [2], -3.66 (inactive) in experiment [3], 0.593 (inactive) in experiment [4] and 0.245 (inactive) in experiment [5].

For `COC(=O)[C@@]1(Cc2ccc(F)cc2)[C@H]2c3cc(C(=O)N(C)C)n(Cc4ccc(C)o4)c3C[C@H]2CN1C(=O)c1ccccc1`, the values for the composite z-score (in experiment [1]; in the experiment with XIP peptide (Xip251-270)) were 1.66 (inactive) and 0.665, respectively. The z-score in experiment [2] is -1.44; in experiment [3], -2.94 (inactive); in experiment [4], 0.262 (inactive); in experiment [5] it was -0.0286 (inactive).

As to `CC(c1ccccc1)C(O)C1C=CC2C(=O)N(c3ccccc3)C(=O)C2N1Nc1ccccc1` (stereo not drawn), the composite z-score was 1.06 (inactive) in experiment [1] and 0.807 with XIP peptide (Xip251-270). In addition, the z-score in experiment [2] is -0.417; in experiment [3] it was -2.4 (inactive); in experiment [4] it was 0.2 (inactive); in experiment [5] it was 0.175 (inactive).

For the compound `CCCCN1CC=CC23O[C@@H]4/C=C\CCCOC(=O)C4[C@H]2C(=O)N(CCCO)[C@@H]3C1=O` (stereo partly drawn), the composite z-score in experiment [1] was 1.48 (inactive); in the experiment on XIP peptide (Xip251-270), 0.737. The z-score is 0.651 in experiment [2], -5.29 (inactive) in experiment [3], 0.267 (inactive) in experiment [4] and 0.576 (inactive) in experiment [5].

With `[N-]=[N+]=NCc1ccccc1C[C@@]1(C(=O)NCC(O)CO)N=C(c2ccc(OCCCO)cc2)O[C@@H]1c1ccccc1` (stereo partly drawn), the composite z-score in experiment [1] is 0.691 (inactive); in the experiment with XIP peptide (Xip251-270), 0.684. In addition, the z-score in experiment [2] was -2.03; in experiment [3] it was -4.12 (inactive); in experiment [4] it was -0.0558 (inactive); in experiment [5] it was 0.274 (inactive).

For the compound `CCCCN1CC=CC23O[C@@H]4/C=C\CCCOC(=O)C4[C@H]2C(=O)N(CCCCCO)[C@@H]3C1=O` (stereo partly drawn), the figures for the composite z-score (in experiment [1]; in the experiment with XIP peptide (Xip251-270)) were -0.359 (inactive) and 0.41, respectively. In addition, the z-score in experiment [2] was 1.34; in experiment [3] it was -4.13 (inactive); in experiment [4], 1.19 (inactive); in experiment [5], 0.831 (inactive).
